High-throughput results (PubChem)
Shown are actives, neighbours in structure and some others; about 4.6% of the full set was active somewhere.
Wee1 stabilizer = Wee1 degradation inhibitors, primary screen, cell-based, HeLa, Wee1K328M-luciferase, luminescence. reporter increase, % at 5 µM. 1.2% of 220,000 active. Wee1-like protein kinase (Homo sapiens), P30291. HeLa Luc-Wee1K328M stability; 100% = proteasome inhibitor MG132 effect;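 active means activation above the mean of all tested compounds plus 3 SD, set per screening run, cut at about 8.8% in these data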;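 further: cells exposed to compound for 20 h before luminescence read; 0% = DMSO alone and 100% = MG132 at 30 µM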
Target sequence (P30291 whole entry K328M): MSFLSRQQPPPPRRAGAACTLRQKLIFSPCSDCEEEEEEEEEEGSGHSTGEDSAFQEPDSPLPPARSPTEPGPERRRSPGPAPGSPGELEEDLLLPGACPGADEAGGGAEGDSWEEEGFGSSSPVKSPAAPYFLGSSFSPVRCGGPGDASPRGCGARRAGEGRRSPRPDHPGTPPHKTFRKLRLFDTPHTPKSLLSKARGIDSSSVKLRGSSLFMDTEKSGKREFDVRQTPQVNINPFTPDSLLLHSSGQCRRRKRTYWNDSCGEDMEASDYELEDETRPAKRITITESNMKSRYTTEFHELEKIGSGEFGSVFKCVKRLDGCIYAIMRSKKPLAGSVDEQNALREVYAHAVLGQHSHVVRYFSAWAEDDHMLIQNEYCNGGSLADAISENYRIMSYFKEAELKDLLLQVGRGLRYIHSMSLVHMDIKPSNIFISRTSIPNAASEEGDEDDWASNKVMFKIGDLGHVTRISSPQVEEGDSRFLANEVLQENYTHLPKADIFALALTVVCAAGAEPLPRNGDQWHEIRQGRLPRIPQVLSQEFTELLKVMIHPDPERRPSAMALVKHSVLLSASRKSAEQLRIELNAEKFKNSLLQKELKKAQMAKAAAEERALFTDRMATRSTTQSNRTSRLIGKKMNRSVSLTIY
ssDAF-12 act = S. stercoralis DAF-12 nuclear receptor activators, primary screen, cell-based, luminescence, HEK293, GRIP1 co-expression, lit1-tk-luc; 1% of 370,000 active; HEK293 ssDAF-12/GRIP1 lit1-tk-luc reporter; % of 3 µM dafachronic acid response; activation, % at 6.8 µM;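 active means activation above the mean over all tested compounds plus 3 SD, cut at about 0.9% in these data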;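 further: 0% = DMSO-only wells and 100% = 3 µM delta7-dafachronic acid wells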
DAX1 inh-1 = DAX1 (NR0B1) inhibitors, primary screen, cell-based, HEK293, Gal4-DAX1, luciferase luminescence; Nuclear receptor subfamily 0 group B member 1 (Homo sapiens), P51843; HEK293 Gal4-DAX1 luciferase reporter; inhibition, % at 6.75 µM; 0.99% of 340,000 active;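 active means inhibition above the mean over all tested compounds plus 3 SD, cut at about 4.2% in these data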;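 further: 0% = DAX1-transfected cells with DMSO and 100% = empty-vector control cells with DMSO; inhibition shows as a rise in luminescence from relieved DAX1 repression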
hcDAF-12 act = H. contortus DAF-12 nuclear receptor activators, primary screen, cell-based, luminescence, HEK293, lit1-tk-luc reporter; HEK293 hcDAF-12 lit1-tk-luc reporter; 0% DMSO, 100% Δ7-dafachronic acid; activation, % at 6.8 µM; 1.4% of 370,000 active;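 active means activation above the mean of all tested compounds plus 3 SD, cut at about 5.5% in these data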;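 further: 100% = response to 3 µM Δ7-dafachronic acid high control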
hgDAF-12 ag = H. glycines DAF-12 receptor agonists, primary screen, cell-based, luminescence, HEK293, GAL4 fusion, UAS-luciferase | Nuclear hormone receptor DAF-12 (Heterodera glycines), GAL4 fusion | HEK293 GAL4-hgDAF12 UAS-luciferase reporter, agonist luminescence; normalized to butyrate control | activation, % at 6.8 µM | 1.8% of 370,000 active | AID 687014, 2013;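 active means activation above a cutoff set at the mean of all screened compounds plus 3 SD, cut at about 10% in these data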;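 further: 0% = DMSO wells and 100% = sodium butyrate wells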
DAX1 inh-2 = DAX1 (NR0B1) inhibitors on StAR promoter, primary screen, cell-based, luminescence, SF-1 (NR5A1), full-length DAX-1. HEK293T StAR-luciferase reporter, SF-1/DAX-1 repression relief. inhibition, % at 6.8 µM. 1.1% of 370,000 active. AID 652010, 2013;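 active means inhibition above the mean over all tested compounds plus 3 SD, cut at about 3.6% in these data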;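 further: 0% = DAX-1 cells with DMSO and 100% = cells lacking DAX-1 with DMSO; higher inhibition means more luminescence from relief of DAX-1 repression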
LXRb hcDAF ctr = LXR agonists, Gal4 luciferase reporter, confirmation, counter-screen for hcDAF-12 agonist project, cell-based, luminescence, HEK293, H. contortus campaign | shares compounds with hcDAF-12 act | 3,400 tested, under 10 active | activation, % at 6.8 µM | HEK293 Gal4-LXR tk-luc reporter, 24 h; normalized: DMSO 0%, positive control 100%;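 active means mean percent activation of the reporter above a cutoff set as the average over tested compounds plus their standard deviation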
hcDAF12 ag = H. contortus DAF-12 receptor agonists, confirmation, cell-based, luminescence, HEK293, lit1-tk-luc, triplicate; shares compounds with hcDAF-12 act; HEK293 hcDAF-12 lit1-tk-luc reporter; % of Δ7-dafachronic acid response; 61% of 3,400 active; activation, % at 6.8 µM; AID 743032, 2013;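 active means mean activation across triplicate tests above the threshold derived from the earlier primary screen, cut at about 5.5% in these data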;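 further: 0% = DMSO only wells and 100% = 3 µM Δ7-dafachronic acid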
hgDAF12 conf = H. glycines DAF-12 receptor agonists, confirmation, cell-based, luminescence, HEK293, GAL4-LBD fusion. shares compounds with hgDAF-12 ag. HEK293 GAL4-hgDAF12 luciferase reporter, agonist mode; percent of butyrate response. activation, % at 6.8 µM. 80% of 3,300 active. AID 743050, 2013;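 active means mean activation over triplicate wells above the hit cutoff derived from the earlier primary screen, cut at about 11% in these data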;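 further: 0% = DMSO low control and 100% = 2 mM sodium butyrate high control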
LXR ag 2 = LXR agonists, Gal4 luciferase reporter, confirmation, counter-screen for hgDAF-12 agonist project, cell-based, luminescence, HEK293, H. glycines campaign | 24 h | shares compounds with hgDAF-12 ag | activation, % at 6.8 µM | 3,300 tested, under 10 active | AID 743051, 2013;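 active means mean activation of the triplicate above a set limit carried over from the primary screen, none filed active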
Numbers without * were called inactive; . = not tested or not shown.

SMILES	Wee1 stabilizer	ssDAF-12 act	DAX1 inh-1	hcDAF-12 act	hgDAF-12 ag	DAX1 inh-2	LXRb hcDAF ctr	hcDAF12 ag	hgDAF12 conf	LXR ag 2
O=C(Nc1ncnc2c1ncn2[C@@H]1O[C@H](/C=C/C(=O)N2CCN(c3ccc(F)cc3)CC2)[C@@H](O)[C@H]1O)c1ccccc1	.	-0.8	.	-0.9	1.6	-1.2	.	.	.	.
COc1ccccc1NC(=O)c1cc2ccccc2o1	2.5	1.9*	3.1	16.5*	13.7*	1.7	1.4	15.4*	22.3*	0.7
C=CCn1c(SCC(=O)Nc2ccc(-c3nc4ccc(C)cc4s3)cc2)nnc1-c1ccccc1	4.9	0.1	1.5	7.2*	18.4*	4.5*	0.8	2.4	9.8	0.6
O=C(Nc1nc2ccccc2[nH]1)c1ccccc1OC(F)F	.	0.8	-1.8	12.6*	14.1*	2.9	1.7	14.3*	14.4*	0.8
Cc1ccc(Cc2c(-c3cccc(Br)c3)nc3c4ccccc4ccn23)cc1	.	0.7	.	4.6	4.4	0.8	.	.	.	.
Cc1ccc2c(c1)N=C(c1ccccc1)CC(C(Cl)Cl)=N2	-0.5	1.8*	-1.4	15.3*	13.6*	1.9	0.8	8.1*	19.1*	1.0
N/C(=N\OC(=O)c1cccc2ccccc12)c1ccccn1	1.1	3.5*	1.2	15.2*	14.4*	2.2	1.3	13.8*	10.6*	0.9
Cc1cc(O)ccc1N/C=C/c1onc(C)c1[N+](=O)[O-]	3.6	0.9*	1.4	7.9*	16.5*	2.5	1.5	6.2*	15.0*	0.8
CCOC(=O)c1ccc(NC(=O)CSc2nc(N3CCOCC3)nc(N3CCOCC3)n2)cc1	.	-0.5	0.2	-0.5	0.9	-0.8	.	.	.	.
CN(C)/C=N/C1=C(C#N)C(c2cccs2)c2ccc3ccccc3c2O1 (centres undefined)	2.5	1.0*	0.9	9.4*	23.8*	-1.6	0.2	8.5*	13.6*	0.2
Cc1ccc(N/C=C/C(=O)c2ccccc2)cc1Br	.	3.4*	1.6	16.4*	18.6*	3.8*	2.4	16.1*	25.3*	1.2
O=c1cc(-c2ccccc2)[nH]c2nc3ccccc3n12	5.9	1.5*	0.9	10.8*	13.8*	3.7*	1.9	15.2*	19.4*	1.1
CCOc1ncccc1C(=O)OCC(=O)Nc1ccc(-c2nc3ccc(C)cc3s2)cc1	6.1	1.0*	1.1	7.5*	17.9*	4.4*	1.6	5.7*	17.7*	1.0
COc1cccc(NC(=O)CN(C)CC(=O)Nc2ccc(C)c(S(=O)(=O)N3CCOCC3)c2)c1	.	-1.6	-1.4	-1.0	-3.1	-2.8	.	.	.	.
O=C(NCc1ccc(F)cc1)c1cc(C2CCCN(C(=O)c3ccc4c(c3)CCO4)C2)on1 (centres undefined)	.	-1.6	.	-0.5	1.1	-0.8	.	.	.	.
Cc1ccc2nc(-c3ccccn3)oc2c1	1.6	2.8*	-0.2	11.6*	14.4*	3.4	1.3	15.4*	24.0*	0.9
COc1ccc(C(=O)Nc2ccc3ccccc3c2)c(OC)c1	.	3.7*	5.8*	15.6*	15.2*	2.9	1.9	14.7*	26.1*	1.1
COc1cccc2nc3cc(C)c(C)cc3nc12	-0.1	0.7	-0.8	7.5*	18.0*	1.9	1.4	12.4*	18.4*	1.1
Cc1cc(NC(=O)/C=C\C(=O)O)c([N+](=O)[O-])cc1C	-2.8	-1.2	0.3	3.0	2.2	0.4	.	.	.	.
Cc1ccc(-c2onc3ccc(C(=O)O)cc23)cc1	.	1.0*	-2.5	9.4*	18.8*	3.5	1.2	8.7*	23.4*	1.1
CC(=O)NC(=S)Nc1ccc(-c2nc3ccc(C)cc3s2)cc1	-1.4	-0.3	4.1	4.9	15.2*	2.9	.	.	21.9*	0.8
O=C(CC[C@H]1O[C@@H](n2cnc3c(NC(=O)c4ccccc4)ncnc32)[C@H](O)[C@@H]1O)N[C@@H](CO)c1ccccc1	.	-1.1	.	1.6	1.0	-1.3	.	.	.	.
COCCc1ccc(OC2(C)CCN(Cc3cccn3-c3nccs3)C2)cc1 (centres undefined)	.	-0.9	.	-0.3	-2.5	-0.6	.	.	.	.
O=C(c1ccccc1)c1ccc2c(c1)OCCCO2	2.6	0.2	4.6*	6.2*	14.8*	1.3	.	.	17.9*	0.7
Cn1nc(-c2ccc(Cl)cc2)c2cc(C(=O)N3CCCC3)sc21	-2.8	-0.2	-1.7	3.5	-0.4	0.4	.	.	.	.
SMILES	Wee1 stabilizer	ssDAF-12 act	DAX1 inh-1	hcDAF-12 act	hgDAF-12 ag	DAX1 inh-2	LXRb hcDAF ctr	hcDAF12 ag	hgDAF12 conf	LXR ag 2
C=CCC[C@@H](CCCCC)OC(=O)/C=C/[C@H](O)[C@@H](O)C[C@H](O)CC=C	.	-1.2	.	-1.5	-2.1	-1.6	.	.	.	.
O=S(=O)(c1ccccc1Br)N(Cc1cn(Cc2ccccc2)nn1)C1CC1	.	-1.6	.	-2.0	-2.2	-0.3	.	.	.	.
CCC(C)c1ccc(OCC(=O)Nc2ccc3[nH]c(=O)[nH]c3c2)cc1 (centres undefined)	6.4	-0.8	0.4	-1.8	-1.3	-0.5	.	.	.	.
CCC(CC)C(C(=O)NCc1ccccc1)N(C)Cc1ccc(Cl)c(Cl)c1 (centres undefined)	.	-0.8	.	-1.0	2.7	-0.4	.	.	.	.
CCC(CC)CC1CN2CCc3cc(OC)c(OC)cc3C2CC1(O)CC (centres undefined)	.	-1.2	0.3	-0.7	0.5	-0.6	.	.	.	.
Cc1ccc(-c2nnc(NC3CCCC3)s2)cc1	.	0.0	3.6	9.2*	15.2*	2.2	0.9	3.0	18.6*	0.9
